According to PubChem BioAssay (NCI):
The panel holds about 83,000 compounds, 20% with a hit somewhere; the sample as a whole holds those more often.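 Compound tested at a single concentration for 48 hours in 96-well plates; a percent growth value below 10 was scored as active.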 The source made the active and inactive calls.

How the values were obtained:
Assay in all cases: NCI-60 one-dose screen, 48 h (100 = growth as untreated, 0 = no growth, -100 = all killed)
Settings in all cases: 10 µM unless noted
NCI-H23 lung = tested on: NCI-H23 lung
NCI-H322M lung = tested on: NCI-H322M lung
HOP-62 NSCLC = tested on: HOP-62 NSCLC
NCI-H460 lung = tested on: NCI-H460 lung
HOP-92 NSCLC = tested on: HOP-92 NSCLC
NCI-H522 lung = tested on: NCI-H522 lung
A549/ATCC NSCLC = tested on: A549/ATCC NSCLC
786-0 renal = tested on: 786-0 renal
COLO 205 colon = tested on: COLO 205 colon
DU-145 prostate = tested on: DU-145 prostate
K-562 leukemia = tested on: K-562 leukemia
MALME-3M melanoma = tested on: MALME-3M melanoma
MDA-MB-231 breast = tested on: MDA-MB-231 breast
RXF 393 renal = tested on: RXF 393 renal
SF-268 CNS = tested on: SF-268 CNS
SF-539 CNS = tested on: SF-539 CNS
UACC-257 melanoma = tested on: UACC-257 melanoma
M14 melanoma = tested on: M14 melanoma
HCT-15 colon = tested on: HCT-15 colon
SF-295 CNS = tested on: SF-295 CNS

Measured: growth

CCN(CC)c1cc(C)c2cc(NC(=O)c3cccc(OC)c3)ccc2n1
inactive: NCI-H23 lung 85% | NCI-H322M lung 109% | HOP-62 NSCLC 107% | NCI-H460 lung 57.1% | HOP-92 NSCLC 29.1% | NCI-H522 lung 93.4% | A549/ATCC NSCLC 80% | 786-0 renal 70% | COLO 205 colon 89.7% | DU-145 prostate 92.9% | K-562 leukemia 13.4% | MALME-3M melanoma 82.5% | MDA-MB-231 breast 55.5% | RXF 393 renal 51.3% | SF-268 CNS 63.2% | SF-539 CNS 77.3% | UACC-257 melanoma 105% | M14 melanoma 77.3% | HCT-15 colon 61.4%

COc1ccc(-c2nc(-c3ccccc3)c(-c3ccccc3)[nH]2)cc1OC1CCCCC1
inactive: NCI-H23 lung 89% | NCI-H322M lung 84.9% | HOP-62 NSCLC 105% | NCI-H460 lung 88.3% | HOP-92 NSCLC 69.6% | NCI-H522 lung 88.3% | A549/ATCC NSCLC 85.5% | 786-0 renal 102% | COLO 205 colon 98.1% | DU-145 prostate 99.7% | K-562 leukemia 81.4% | MALME-3M melanoma 73% | MDA-MB-231 breast 67% | RXF 393 renal 105% | SF-268 CNS 84.4% | SF-295 CNS 80.9% | SF-539 CNS 102% | UACC-257 melanoma 93.8% | M14 melanoma 92.2% | HCT-15 colon 93.4%

O=Nc1c(O)ccc2ccccc12.O=Nc1c(O)ccc2ccccc12.O=Nc1c([O-])ccc2ccccc12.[Fe+3]
inactive: NCI-H23 lung 87% | NCI-H322M lung 104% | HOP-62 NSCLC 87.6% | NCI-H460 lung 105% | HOP-92 NSCLC 94.5% | NCI-H522 lung 103% | A549/ATCC NSCLC 106% | 786-0 renal 115% | COLO 205 colon 103% | DU-145 prostate 125% | K-562 leukemia 115% | MALME-3M melanoma 95.8% | MDA-MB-231 breast 86.9% | RXF 393 renal 110% | SF-268 CNS 106% | SF-539 CNS 96% | UACC-257 melanoma 110% | M14 melanoma 97.2% | HCT-15 colon 105%

O=NN(Cc1cccnc1)C(=O)NC1CCCCC1
inactive: NCI-H23 lung 111% | NCI-H322M lung 106% | HOP-62 NSCLC 107% | NCI-H460 lung 109% | HOP-92 NSCLC 82.3% | NCI-H522 lung 90.5% | A549/ATCC NSCLC 93.9% | 786-0 renal 108% | COLO 205 colon 111% | DU-145 prostate 116% | K-562 leukemia 101% | MALME-3M melanoma 102% | MDA-MB-231 breast 127% | RXF 393 renal 102% | SF-268 CNS 106% | SF-295 CNS 80.7% | SF-539 CNS 96.2% | UACC-257 melanoma 92.5% | M14 melanoma 107% | HCT-15 colon 108%

COc1ccc(C2C3=C(COC3=O)N(CCO)c3cc4c(cc32)CCC4)cc1OC (stereo unspecified)
inactive: NCI-H23 lung 29.8% | NCI-H322M lung 35.3% | HOP-62 NSCLC 31.6% | HOP-92 NSCLC 91.9% | A549/ATCC NSCLC 19.5% | 786-0 renal 26.7% | COLO 205 colon 14.9% | K-562 leukemia 14.7% | MALME-3M melanoma 42.8% | MDA-MB-231 breast 24.7% | SF-268 CNS 49.1% | UACC-257 melanoma 43.6% | HCT-15 colon 21.8%
active: NCI-H460 lung -15.1% | NCI-H522 lung -33.7% | DU-145 prostate -28.1% | RXF 393 renal -42.7% | SF-295 CNS -2.08% | SF-539 CNS -20.4% | M14 melanoma -18.4%

O=C(NC(=S)Nc1cccc(NC(=S)NC(=O)c2ccccc2)c1)c1ccccc1
inactive: NCI-H23 lung 69.1% | NCI-H322M lung 89% | HOP-62 NSCLC 52.5% | NCI-H460 lung 46.4% | HOP-92 NSCLC 34.8% | A549/ATCC NSCLC 57.6% | 786-0 renal 76.5% | COLO 205 colon 56.5% | DU-145 prostate 77.5% | K-562 leukemia 68.7% | MALME-3M melanoma 55.3% | MDA-MB-231 breast 56.7% | RXF 393 renal 85.4% | SF-268 CNS 56.1% | SF-539 CNS 70% | UACC-257 melanoma 44.7% | M14 melanoma 73.5% | HCT-15 colon 73.5%
active: NCI-H522 lung -9.46%

O=C(CSc1ncccc1C(=O)O)Nc1ccc(Oc2ccccc2)cc1
inactive: NCI-H23 lung 104% | NCI-H322M lung 99% | HOP-62 NSCLC 93.8% | NCI-H460 lung 102% | HOP-92 NSCLC 102% | NCI-H522 lung 105% | A549/ATCC NSCLC 98% | 786-0 renal 99.8% | COLO 205 colon 108% | DU-145 prostate 110% | K-562 leukemia 94.4% | MALME-3M melanoma 99.3% | MDA-MB-231 breast 124% | RXF 393 renal 107% | SF-268 CNS 105% | SF-539 CNS 106% | UACC-257 melanoma 100% | M14 melanoma 98.7% | HCT-15 colon 104%

COc1ccc(CCN2C(=O)/C(=C/c3ccc(C4Oc5ccccc5C5CC(c6cccc(OC)c6)=NN54)cc3)SC2=S)cc1 (stereo unspecified)
inactive: NCI-H23 lung 99.8% | NCI-H322M lung 103% | HOP-62 NSCLC 100% | NCI-H460 lung 101% | HOP-92 NSCLC 96.2% | NCI-H522 lung 90.3% | A549/ATCC NSCLC 103% | 786-0 renal 105% | COLO 205 colon 107% | DU-145 prostate 101% | K-562 leukemia 105% | MALME-3M melanoma 97.8% | MDA-MB-231 breast 101% | RXF 393 renal 107% | SF-268 CNS 94.4% | SF-295 CNS 97.7% | SF-539 CNS 95.4% | UACC-257 melanoma 101% | M14 melanoma 97.1% | HCT-15 colon 102%
